MazF activator = activators of E. coli MazEF toxin-antitoxin RNase, primary screen, biochemical, fluorescence, uHTS | Endoribonuclease toxin MazF (Escherichia coli (strain K12)), P0AE70 | activation, % at 20 µM | 350,000 compounds, 0.32% hits | FAM/BHQ RNA-DNA oligo cleavage fluorescence, 5 h; in the data active means activation above about 50%
Target sequence (P0AE70 whole entry, looked up): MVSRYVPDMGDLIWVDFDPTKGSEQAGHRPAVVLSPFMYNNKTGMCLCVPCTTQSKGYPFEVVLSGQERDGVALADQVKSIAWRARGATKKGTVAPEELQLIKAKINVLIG
BoNT-F LC inh = BoNT/F light chain protease inhibitors, primary screen, biochemical, flow cytometry, MLPCN library. AID 588497, 2011. Botulinum neurotoxin type F light chain protease (Clostridium botulinum). 360,000 compounds, 0.22% hits. Multiplex microsphere protease cleavage assay. inhibition, % at 10 µM; in the data active means inhibition above about 35%, passing the limit was not always enough; inconclusive means no clear call, values can overlap the other calls
Anthrax LF prot = Bacillus anthracis LF protease inhibitors, primary screen, biochemical, multiplex microsphere, MLPCN library; 360,000 compounds, 0.12% hits; Lethal factor (Bacillus anthracis), P15917; multiplex microsphere protease cleavage assay; inhibition, % at 10 µM
BoNT-A LC inh2 = BoNT/A light chain protease inhibitors, primary screen, biochemical, flow cytometry, MLPCN library; Botulinum neurotoxin type A light chain protease (Clostridium botulinum A str. ATCC 3502); multiplex microsphere protease substrate cleavage; inhibition, % at 10 µM; 360,000 compounds, 0.17% hits; AID 588499, 2011
VHR inh abs = VHR1 phosphatase inhibitors, primary screen, biochemical, absorbance, uHTS. inhibition, % at 13.3 µM. Dual specificity protein phosphatase 3 (Homo sapiens), P51452. 290,000 compounds, 0.52% hits. recombinant VHR phosphatase, pNPP absorbance; in the data active means inhibition above about 50%
Target sequence (P51452 whole entry, looked up): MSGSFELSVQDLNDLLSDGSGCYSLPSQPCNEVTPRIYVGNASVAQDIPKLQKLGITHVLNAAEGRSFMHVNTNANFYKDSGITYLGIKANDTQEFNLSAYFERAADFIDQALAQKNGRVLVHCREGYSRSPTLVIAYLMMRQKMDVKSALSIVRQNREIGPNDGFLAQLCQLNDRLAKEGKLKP
Autofluor counter = counter-screen for toxin protease inhibitors: compound fluorescence. compound autofluorescence counterscreen, microsphere flow cytometry; hits give high values. fluorescence intensity (concentration not given with the values). 360,000 compounds, 3.1% hits; in the data active means fluorescence intensity above about 16000; inconclusive means no clear call, values can overlap the other calls
Each line names hits and unclear results; the compound was inactive in the other large screens. Hits are enriched below; roughly 4.1% of the tested compounds scored in any of these assays. Unless noted, no stated cut-off is given here; in the data, active means inhibition above about 30%; inconclusive means no clear call, values can overlap the other calls; inactive means below that.

CC1(C)CC(=O)C2=C(C1)c1c(ccc3ccccc13)NC2c1cc([N+](=O)[O-])cc([N+](=O)[O-])c1O (stereo not drawn)	none
Cc1cc(/C=C(\C#N)C(=O)N2CCCCC2)cc(C)c1O	VHR inh abs 57.6
N#CCC1c2ccccc2CCN1C(=O)Nc1ccc(C(F)(F)F)cc1 (stereo not drawn)	Autofluor counter 16726
CC(=O)Nc1nonc1NC(=O)CSc1ncn[nH]1	Autofluor counter 21267
CCOc1ccc(OCC)c(S(=O)(=O)N2CCCCC2C)c1 (stereo not drawn)	Autofluor counter 16721
CCCCn1c(SCC(=O)Nc2nnc(C)s2)nc2c1c(=O)n(C)c(=O)n2C	BoNT-A LC inh2 inconclusive, Autofluor counter 22970
COc1ccc(CN(CC2CCCO2)C(=O)CN2C(=O)C(C)Oc3ccc(C)cc32)cc1OC (stereo not drawn)	none
Cc1ccc(CCNC(=O)c2ccc(CS(=O)(=O)Cc3ccccc3F)o2)cc1	Autofluor counter 23305
Cc1ccc(NC(=O)CN2CCC(C(=O)c3ccc(F)cc3)CC2)cc1	none
CC1CN(C(=O)c2cc3cc(Cl)ccc3[nH]2)CC(C)O1 (stereo not drawn)	none
O=C(c1ccco1)N1CCN(c2ccc(S(=O)(=O)N3CCCC3)cc2)CC1	Autofluor counter 22603
Cn1ccnc1Sc1nnnn1-c1ccccc1	Autofluor counter 20712
CCOc1ccccc1N1CCN(Cc2ccc(OC)c(OC)c2)CC1	none (no result: BoNT-F LC inh, Anthrax LF prot, BoNT-A LC inh2, Autofluor counter)
COC(=O)[C@]12CCCCC=C1N(Cc1cccc3ccccc13)C(=O)[C@H](CC(=O)NCc1cccc(C(F)(F)F)c1)C2	none (no result: MazF activator, VHR inh abs)
CC1C(=O)N(Cc2cn(CC3CCCCC3)nn2)CCS(=O)(=O)N1Cc1ccc(-c2ccccc2)cc1 (stereo not drawn)	none (no result: VHR inh abs)
O=C(CSc1nnc(-c2ccc(Br)cc2)o1)Nc1cccc(C(=O)O)c1	none
Cn1c(=O)[nH]c2cc3ccccc3cc21	BoNT-A LC inh2 inconclusive, Autofluor counter 19393
CCC1Oc2ccc(C)cc2N(CC(=O)N(Cc2ccc3c(c2)OCO3)CC2CCCO2)C1=O (stereo not drawn)	Autofluor counter 24977
COc1ccc(C2C(C(=O)c3cccs3)=C(O)C(=O)N2c2nncs2)cc1 (stereo not drawn)	BoNT-A LC inh2 inconclusive, Autofluor counter 22479
Cc1ccnc(N2CCC(C(=O)Nc3ccc4c(c3)CCC4)CC2)n1	Autofluor counter 17140
CC(C)Nc1nc(NC(C)C)nc(NS(=O)(=O)c2ccc(N)cc2)n1	Autofluor counter inconclusive
Cc1ccc(C2C(C(=O)c3ccco3)=C(O)C(=O)N2c2nnc(C)s2)cc1 (stereo not drawn)	none
C[C@H]1CN([C@@H](C)CO)C(=O)c2cc(NC(=O)C3CCCCC3)ccc2O[C@H]1CN(C)C(=O)Nc1ccc2c(c1)OCO2	none (no result: VHR inh abs)
CC(=O)c1cccc(S(=O)(=O)N2CCCC(c3nc(-c4ccc(C)o4)no3)C2)c1 (stereo not drawn)	BoNT-A LC inh2 inconclusive, Autofluor counter 17085
CC(CNc1ccc(Cl)cc1)(CNc1ccc(Cl)cc1)[N+](=O)[O-]	none (no result: VHR inh abs)
CS(=O)(=O)Nc1ccc(OCc2ccccc2)cc1	Autofluor counter 24301
CCC(=O)c1ccccc1OCCCN1CCC(Cc2ccccc2)CC1	BoNT-F LC inh inconclusive
Cc1ccc(CNC(=O)c2ccc(CNS(=O)(=O)c3ccc4c(c3)C(C)(C)C(=O)N4C)cc2)o1	MazF activator 102
COc1ccc(C(=O)NCc2ccc(N3CCN(C)CC3)cc2)cc1	none
Cc1cc(C)cc(N(C(=O)c2csnn2)C(C(=O)NC2CCCCC2)c2cccnc2)c1 (stereo not drawn)	VHR inh abs 53
CCCCn1c(SCC(=O)NC(=O)Cc2ccccc2)nc2ccccc2c1=O	none (no result: VHR inh abs)
O=C(NNC(=O)c1ccccc1F)c1cccc(Cl)c1	Autofluor counter 25813
Cc1ccc(S(=O)(=O)Nc2cccc(C(=O)N3CCOCC3)c2)cc1	none
Cn1ccnc1SCC(=O)Nc1cccc2ccccc12	Autofluor counter 19695
COC(=O)c1ccccc1NC(=O)NCC1CCCO1 (stereo not drawn)	Autofluor counter 22874
O/N=C/c1cc(Br)cs1	BoNT-F LC inh inconclusive
CN(C)C(=O)N1CCN(C(=O)c2ccco2)CC1	none
CC(=O)c1ccc(S(=O)(=O)Nc2cc3c(cc2C(C)=O)OCO3)cc1	none
O=C(C1CCCCN1S(=O)(=O)c1ccccc1)N1CCCCC1 (stereo not drawn)	none
Cc1ccc(C)c2c1cc(C)c1nnc(SCc3ccccn3)n12	Autofluor counter 26246
O=C(Nc1nccc(-c2cccs2)n1)c1ccccc1Cl	Autofluor counter 19543
O=C(c1ccco1)N1CCN(C2CC(=O)N(c3ccc4c(c3)OCO4)C2=O)CC1 (stereo not drawn)	Autofluor counter 22383
Cc1ccsc1C=Nc1ccc(O)cc1	Autofluor counter 16460
Cc1ccc(OCc2cc(C(=O)NC3CCOC3)no2)cc1C (stereo not drawn)	none
CCCCn1c(N)c(Sc2ccccc2[N+](=O)[O-])c(=O)[nH]c1=O	VHR inh abs 51
CCOc1ccc(CN2CCC(=O)NC2=O)cc1	Autofluor counter 17829
O=c1oc(-c2ccc(Cl)cc2[N+](=O)[O-])nc2ccccc12	none (no result: VHR inh abs)
O=C1C2CC=CCC2C(=O)N1c1n[nH]c(-c2ccccc2)n1 (stereo not drawn)	none
CCN(CC)c1ccc(NC(=O)c2ccco2)cc1	BoNT-A LC inh2 inconclusive, Autofluor counter 20274
O=C(N1CCN(c2ccccc2)CC1)C(F)(F)C(F)F	VHR inh abs 52, Autofluor counter 20656
N#Cc1ccc(NC(=O)C2CC(c3ccc(F)cc3)=NO2)cc1 (stereo not drawn)	Autofluor counter 22651
Cc1ccc(CN2CCN(C(=O)C3CCC3)CC2)cc1	Autofluor counter 22954
Cc1ccc(NC(=O)c2ccc(OCc3c(C)noc3C)cc2)nc1	Autofluor counter 16600 (no result: VHR inh abs)
CC(C)c1ccc(OCc2ccc(C(=O)N3CCCC3)o2)cc1	none
Cc1cc(C)n2nc(CCc3ccccc3)nc2n1	Autofluor counter 23082
C=CCn1c(Cc2csc(N)n2)nnc1SCC(=O)OCC	Autofluor counter 22718
CCOC(=O)C1CCN(Cc2ccc(OC)c(C)c2OC)CC1	Autofluor counter 16792
Cc1cc(N2CCN(c3ccccc3)CC2)nc(NCc2ccccc2)n1	MazF activator 55.1
CCCCC(CCC(=O)Nc1nccs1)C(=O)O (stereo not drawn)	BoNT-A LC inh2 inconclusive, Autofluor counter 20150
Cc1ccc(C(=O)OCC(=O)Nc2ccc(N3CCOCC3)cc2)cc1	none (no result: VHR inh abs)
Cc1ccc(C(=O)N2CC(=O)NC(=O)C2)cc1	none
CCOc1ccc(-c2nnc(SCc3nc4ccccc4[nH]3)n2N)cc1	Autofluor counter 22829
COc1cc2cc(C(c3nnnn3C3CCCC3)N3CCCCC3)c(=O)[nH]c2cc1OC (stereo not drawn)	Autofluor counter 19432

Screens from PubChem BioAssay.
